In PubChem BioAssay (NCI):
Several values for one entry are separate records, joined by “and”; a condition that tells them apart may be missing. Equal values may be shown once. This is part of a sample that, as a whole, favours compounds with a hit. Of some 83,000 tested, about 20% had one in any assay.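 Step 1: grow cells in 96-well plates. Step 2: add test compound at a single concentration. Step 3: incubate 48 h. Step 4: record percent growth.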 Unmarked numbers belong to inactive results. Activity calls are given as the source filed them. Rule for the calls: active = growth percent below 10; inactive = the rest.

The molecules below were run on MDA-MB-468 breast (assay: NCI-60 one-dose screen, 48 h (100 = growth as untreated, 0 = no growth, -100 = all killed)). Settings: 10 µM unless noted.

SMILES	growth
COc1ccc(O)c(CNC(=O)CN2CCCC2=O)c1	108%
COC(=O)[C@@H](C)C[C@H](Cc1ccccc1)NC(=O)c1csc([C@@H](C[C@H](C(C)C)N(C)C(=O)[C@H](C)NC(=O)[C@H]2CCCN2C)OC(C)=O)n1	25.8%
CN1C2CCC1[C@@H](COC(=O)c1ccccc1)[C@@H](O)C2 (stereo partly drawn)	86.1%
CCOP(=O)(Cc1ccc(C#N)cc1)OCC	108%
CCC1([N+](=O)[O-])COP(=O)(NCc2cccnc2)OC1 (stereo not drawn)	104%
O=C1NC(=O)C(=Cc2ccccc2)C(=O)N1	96.4% and 115%
CC(=O)Nc1ccc(Cc2ccc(NC(C)=O)cc2)cc1	95.6%
Cn1cc(-c2csc(-c3cn(CCN4CCOCC4)c4ccccc34)n2)c2cccnc21	63.3%
COc1ccc(/C=C\c2cc(OC)c(OC)c(OC)c2)cc1N/C=C\C(=O)c1c[nH]c2ccccc12	11.3%
Oc1c(Br)cc(Br)cc1Br.[Cu+2]	102%
COC1=CC(=O)O[C@@H](/C=C/c2ccc3c(c2)OCO3)C1	103%
COc1ccc(OC)c(/C=C/[N+](=O)[O-])c1	-59.3% (active)
CN1C(=O)C(=Cc2cn(Cc3ccccc3)c3ccccc23)C(=O)N(C)C1=O	-49.5% (active)
CC(=O)OC[C@]1(C)C=C2C(=O)[C@](C)(O)C3(CC3)C(C)=C2[C@H]1OC(=O)N(C)CCN(C)C(=O)OC(C)(C)C	-62.5% (active)
COc1ccc2c(c1)C1(C)CCN(C)CC(C1)C2O (stereo not drawn)	101%
CC[C@H](C)[C@H](NC(=O)C12C3C4C1C1C2C3C41NC)C(=O)N(C)[C@H](C[C@@H](OC(C)=O)c1nc(C(=O)N[C@@H](Cc2ccccc2)C[C@H](C)C(=O)OC)cs1)C(C)C (stereo partly drawn)	1.25% (active)
O=C(O)C(O)c1ccc(Cl)cc1 (stereo not drawn)	84.9% and 112%
Cc1cnc(/C=C/C(=O)O)cc1-c1cc2c(cc1C)C(C)(C)CCC2(C)C	95.4%
O=c1[nH]c(=O)n(Cl)c(=O)n1Cl	106% and 117%
O=C(CCCC1CCCCC1)OCC(Cl)(Cl)Cl	113%
C[C@]12CCc3sc(Nc4ccc(F)cc4F)nc3C1=CC[C@@H]1[C@@H]2CC[C@]2(C)C(=O)CC[C@@H]12	23.3%
CCOP(=O)(Nc1ccc2c(c1)/C(=N/NC(N)=S)c1ccccc1-2)OCC	86%
CCC1(CCSC#N)C(=O)NC(=O)NC1=O	107%
